The test system of assay [1] is S. cerevisiae SK1 pCDA2-eGFP (USY613), sporulating. The assay is described as follows: CDA2-GFP sporulation assay sensitivity score (z-score vs DMSO controls); higher = stronger inhibition of sporulation, active = hit call of the paper.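 Also: active if sensitivity score above 5.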
Assay [2] concerns S. cerevisiae NKY1551 his4x/his4B, sporulating. The assay is described as follows: HIS4 meiotic recombination assay sensitivity score (z-score vs DMSO controls); higher = stronger inhibition of sporulation/recombination, active = hit call of the paper.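 Also: active if sensitivity score above 5.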
Assay [3] deals with S. cerevisiae AD1-9 (efflux-pump deficient), vegetative growth in YPD. The assay is described as follows: growth sensitivity score (doubling time z-score vs DMSO controls); higher = slower growth, strongly negative scores also mark growth inhibition (complete suppression), active = hit call of the paper. The method, boiled down:
(§1)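 Yeast (Saccharomyces cerevisiae BY4741 and AD1-9) was grown in rich medium in microtiter plates from a starting OD600 of 0.065, with optical density read every 15 min over 24 hours. The growth sensitivity score was the difference between compound and solvent-only means, divided by the solvent-only standard deviation. Every experiment had eight solvent-only wells.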

Assay [4] concerns S. cerevisiae BY4741 (wild-type), vegetative growth in YPD. Described as above. The method, boiled down:
as §1

Where a name gives a salt, the structure may show the parent alone.

Take `CSc1nc2cc(Cl)c(Oc3cccc(Cl)c3Cl)cc2[nH]1` [Triclabendazole] (stock concentration (mM, diluted 1:100): 10): the “CDA2-GFP sporulation assay sensitivity score” value in assay [1] is 0.58 (inactive). The “HIS4 meiotic recombination assay sensitivity score” value in assay [2] is -1.98 (inactive). Besides, the growth sensitivity score in assay [3] was 74.8 (active); in assay [4], 168 (active).

For `CC1(C)C[C@@H]1C(=O)N/C(=C\CCCCSC[C@H](N)C(=O)O)C(=O)O` [Cilastatin] (stock concentration (mM, diluted 1:100): 9.4), in assay [1], the “CDA2-GFP sporulation assay sensitivity score” value was -1.2 (inactive). The “HIS4 meiotic recombination assay sensitivity score” value in assay [2] is -0.68 (inactive). Moreover, the growth sensitivity score was -1.86 (inactive) in assay [3] and -0.97 (inactive) in assay [4].

Take `COc1cccc2c1C(=O)c1c(O)c3c(c(O)c1C2=O)C[C@@](O)(C(=O)CO)C[C@@H]3O[C@H]1C[C@H](N)[C@@H](O)[C@H](C)O1` [Epirubicin hydrochloride] (stock concentration (mM, diluted 1:100): 9.4): the “CDA2-GFP sporulation assay sensitivity score” value in assay [1] was -0.4 (inactive). Also, the “HIS4 meiotic recombination assay sensitivity score” value in assay [2] was -1.39 (inactive). Also, the growth sensitivity score in assay [3] was 93.9 (active); in assay [4], 11.8 (active).

`COc1ccc(/C=C/C(=O)Nc2ccccc2C(=O)O)cc1OC` [Tranilast] (stock concentration (mM, diluted 1:100): 10): the “CDA2-GFP sporulation assay sensitivity score” value in assay [1] is 0.24 (inactive). The “HIS4 meiotic recombination assay sensitivity score” value in assay [2] is 0.1 (inactive). In addition, the growth sensitivity score in assay [3] is -1.78 (inactive); in assay [4], -0.6 (inactive).

As to `Cc1ncc([N+](=O)[O-])n1CC(O)CCl` (stereo not drawn) [Ornidazole] (stock concentration (mM, diluted 1:100): 10), the “CDA2-GFP sporulation assay sensitivity score” value in assay [1] is -0.66 (inactive). The “HIS4 meiotic recombination assay sensitivity score” value in assay [2] is -0.66 (inactive). In addition, the growth sensitivity score is -0.62 (inactive) in assay [3] and -2.78 in assay [4].

As for `CN(C)CC[C@@H](c1ccc(Cl)cc1)c1ccccn1` [Dexchlorpheniramine maleate] (stock concentration (mM, diluted 1:100): 7), the “CDA2-GFP sporulation assay sensitivity score” value in assay [1] was 7.64 (inactive). In addition, the “HIS4 meiotic recombination assay sensitivity score” value in assay [2] was 2.35 (inactive). Also, the figures for the growth sensitivity score in assay [3] and in assay [4] were -0.12 (inactive) and 0.54 (inactive), respectively.

As to `CN(C)CCOC(C)(c1ccccc1)c1ccccn1` (stereo not drawn) [Doxylamine succinate] (stock concentration (mM, diluted 1:100): 10), the “CDA2-GFP sporulation assay sensitivity score” value in assay [1] was -0.3 (inactive). Further, the “HIS4 meiotic recombination assay sensitivity score” value in assay [2] was 1.01 (inactive). For the same compound, the values for the growth sensitivity score in assay [3] and in assay [4] were -0.68 (inactive) and 1.39 (inactive), respectively.

For `CC(C)/N=c1\cc2n(-c3ccc(Cl)cc3)c3ccccc3nc-2cc1Nc1ccc(Cl)cc1` [Clofazimine] (stock concentration (mM, diluted 1:100): 10), the “CDA2-GFP sporulation assay sensitivity score” value in assay [1] was 0.66 (inactive). Besides, in assay [2], the “HIS4 meiotic recombination assay sensitivity score” value is -1.5 (inactive). In addition, the values for the growth sensitivity score in assay [3] and in assay [4] were 108 (active) and 61.3 (active), respectively.

Regarding `CNNCc1ccc(C(=O)NC(C)C)cc1` [Procarbazine hydrochloride] (stock concentration (mM, diluted 1:100): 8.6), in assay [1], the “CDA2-GFP sporulation assay sensitivity score” value was -0.1 (inactive). In assay [2], the “HIS4 meiotic recombination assay sensitivity score” value was -1.19 (inactive). Moreover, the growth sensitivity score in assay [3] is -0.84 (inactive); in assay [4] it was 0.69 (inactive).

Consider `CCOC(=O)c1ncn2c1CN(C)C(=O)c1cc(F)ccc1-2` [Flumazenil] (stock concentration (mM, diluted 1:100): 10), for which the “CDA2-GFP sporulation assay sensitivity score” value in assay [1] was 1.01 (inactive). In addition, the “HIS4 meiotic recombination assay sensitivity score” value in assay [2] is -0.81 (inactive). For the same compound, the values for the growth sensitivity score in assay [3] and in assay [4] were -0.24 (inactive) and 1.4 (inactive), respectively.

As for `CC(=O)SCC(Cc1ccccc1)C(=O)NCC(=O)OCc1ccccc1` (stereo not drawn) [Acetorphan] (stock concentration (mM, diluted 1:100): 10), the “CDA2-GFP sporulation assay sensitivity score” value in assay [1] was 0.9 (inactive). Further, the “HIS4 meiotic recombination assay sensitivity score” value in assay [2] was 1.65 (inactive). Further, the growth sensitivity score in assay [3] is 22.1 (active); in assay [4], 0.93 (inactive).

Take `CC1(C)S[C@@H]2[C@H](/N=C/N3CCCCCC3)C(=O)N2[C@H]1C(=O)O` [Mecillinam] (stock concentration (mM, diluted 1:100): 10): in assay [1], the “CDA2-GFP sporulation assay sensitivity score” value is 0.59 (inactive). In addition, the “HIS4 meiotic recombination assay sensitivity score” value in assay [2] was -0.86 (inactive). Moreover, the growth sensitivity score in assay [3] is -0.02 (inactive); in assay [4], 1.05 (inactive).

`O=C(c1ccccc1)c1ccc2n1CCC2C(=O)O` (stereo not drawn) [Toradol] (stock concentration (mM, diluted 1:100): 6.8): the “CDA2-GFP sporulation assay sensitivity score” value in assay [1] is -1.05 (inactive). In addition, the “HIS4 meiotic recombination assay sensitivity score” value in assay [2] is -1.15 (inactive). The growth sensitivity score in assay [3] was 0.21 (inactive); in assay [4], 0.91 (inactive).

On to `CS(=O)(=O)c1ccc(-c2cc(Br)sc2-c2ccc(F)cc2)cc1` (stock concentration (mM, diluted 1:100): 10), for which the “CDA2-GFP sporulation assay sensitivity score” value in assay [1] was 12.1 (inactive). For the same compound, the “HIS4 meiotic recombination assay sensitivity score” value in assay [2] was 1.98 (inactive). Also, the growth sensitivity score was 8.97 (active) in assay [3] and -0.63 (inactive) in assay [4].

`CN(C)CCCSc1ccccc1NC(=O)/C=C/c1ccccc1` [Cinanserin] (stock concentration (mM, diluted 1:100): 10): the “CDA2-GFP sporulation assay sensitivity score” value in assay [1] is 1.28 (inactive). Moreover, the “HIS4 meiotic recombination assay sensitivity score” value in assay [2] is 7.73 (active). The results for the growth sensitivity score in assay [3] and in assay [4] were 41.8 (active) and 1.35 (inactive), respectively.

Consider `O=C(O)CCc1nc(-c2ccccc2)c(-c2ccccc2)o1` [Oxaprozin] (stock concentration (mM, diluted 1:100): 10), for which, in assay [1], the “CDA2-GFP sporulation assay sensitivity score” value is -0.84 (inactive). Also, the “HIS4 meiotic recombination assay sensitivity score” value in assay [2] was -0.23 (inactive). Besides, the values for the growth sensitivity score in assay [3] and in assay [4] were 5.72 (active) and 0.61 (inactive), respectively.

In the case of `CN(CCOc1ccc(CC2SC(=O)NC2=O)cc1)c1ccccn1` (stereo not drawn) [Rosiglitazone maleate] (stock concentration (mM, diluted 1:100): 7.6), in assay [1], the “CDA2-GFP sporulation assay sensitivity score” value was 1.38 (inactive). Besides, the “HIS4 meiotic recombination assay sensitivity score” value in assay [2] was 0.95 (inactive). Besides, the growth sensitivity score is 2.19 (active) in assay [3] and 1.82 (inactive) in assay [4].

(Values after the supplement of paper PMC3414501.)
